# Bioassay records as filed in PubChem.
# D2 PAM-1: positive allosteric modulators of human D2 dopamine receptor; AID 485347; HEK293 T-REx D2, calcium flux, EC20 dopamine potentiation; P14416; hit rate 0.34% among 340,000; potentiation, % at 10 µM;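 active = potentiation over 3 SD above the plate norm, cut at about 30% in these data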
# Target sequence (P14416 whole entry, looked up): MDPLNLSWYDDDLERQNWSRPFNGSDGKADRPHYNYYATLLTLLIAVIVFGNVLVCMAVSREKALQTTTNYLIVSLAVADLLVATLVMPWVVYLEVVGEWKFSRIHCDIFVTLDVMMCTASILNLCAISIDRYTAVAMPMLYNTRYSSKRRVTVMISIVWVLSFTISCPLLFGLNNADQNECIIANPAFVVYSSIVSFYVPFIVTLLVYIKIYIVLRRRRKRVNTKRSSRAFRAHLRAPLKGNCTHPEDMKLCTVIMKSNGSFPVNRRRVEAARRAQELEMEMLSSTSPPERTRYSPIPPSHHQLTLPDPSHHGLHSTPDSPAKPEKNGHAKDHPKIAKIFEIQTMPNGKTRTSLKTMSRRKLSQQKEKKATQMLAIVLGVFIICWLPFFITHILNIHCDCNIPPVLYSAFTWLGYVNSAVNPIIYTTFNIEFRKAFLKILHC
#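 Using a no-wash calcium dye in inducible, force-coupled HEK293 Trex cells expressing D2, we tracked fluorescence each second for 180 s after compound, then for 180 s after EC20 dopamine to detect augmented signalling.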
# D2 antagonist: D2 dopamine receptor (human) antagonism | inhibition, % at 10 µM | HEK293 TREx D2 cells, calcium flux, dopamine EC80 | hit rate 2% among 340,000 | AID 485344 | P14416; in the data active = inhibition above about 30%; inactive = below that, where a call was filed
#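 Tetracycline-induced HEK293 TREx cells expressing D2 receptor forced-coupled to calcium signalling, loaded with no-wash calcium dye. Compounds added and calcium flux read 180 s, then dopamine added at EC80 and read a further 180 s.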
# D2 ag-1: D2 dopamine receptor (human) agonism | HEK293 T-REx D2 cells, calcium flux agonist mode | activation, % at 2 µM | AID 485358 | hit rate 0.53% among 340,000;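 active = activation over 3 SD above normal in the single-dose calcium agonist read, cut at about 30% in these data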
#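 Agonism scored from kinetic calcium signal (1 read/sec, 180 s) following compound pin transfer, after a 10 s baseline. Cells: HEK293 Trex line expressing inducible D2 receptor coupled to calcium, dye-loaded after overnight culture at 30 C.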
# D2 ag-2: human D2 receptor agonism in beta-arrestin assay | activation, % (test concentration not listed) | AID 624465 | hit rate 0.084% among 360,000 | DiscoveRx PathHunter D2 beta-arrestin, luminescence, 90 min; 100% = 57 uM dopamine signal | P14416; in the data active = activation above about 40%; inconclusive = between about 15% and that limit
#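 DiscoveRx PathHunter D2 beta-arrestin cells (2,100/well) attached overnight, then compound-stimulated 90 min at 37 C in HBSS/10 mM HEPES/0.1% Tween-20 buffer; beta-galactosidase complementation read by luminescence after 1 h at ambient temperature. Dopamine 57 uM final (EC100) as control.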
# D2 PAM-2: potentiates the human D2 dopamine receptor allosterically | potentiation, % (concentration not given with the values) | AID 624464 | hit rate 0.23% among 360,000 | P14416 | DiscoveRx D2 beta-arrestin cells, luminescence, 90 min; 100% = 57 uM dopamine signal; in the data active = potentiation above about 50%; inconclusive = mostly about 30% to 49%
#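 PathHunter beta-arrestin assay in DiscoveRx D2 cells. Compounds were added with an EC20 of dopamine (50 nM final) for 90 min at 37 deg C. Luminescence was read 1 h after detection reagent, with 57 uM dopamine as the EC100 control.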
# Numbers stand for hits; - = inactive; ? = inconclusive; . = not tested or not shown. Only some compounds are listed: those with a hit (about 2.4% of all), similar ones and a draw of the others.
SMILES,D2 PAM-1,D2 antagonist,D2 ag-1,D2 ag-2,D2 PAM-2
COc1ccc(N(CC(=O)NCCSCc2ccc(C)cc2)S(=O)(=O)c2ccccc2)cc1,-,30.8,-,-,-
CCOC(=O)CSc1nc2ccc(NC(=O)c3ccc(C)cc3)cc2s1,-,.,-,.,.
CCCN1CC=C2C(C#N)=C(N)C(C#N)(C#N)C(c3cccc(OC)c3OC)C2C1 (configuration not stated),-,-,56.7,-,-
c1ccc2c(c1)CCCN2Cc1nnnn1CC1CCCO1 (configuration not stated),32,-,-,-,-
CCOC(=O)C1CCCN(C(=O)c2cn(CC)c3ccc(S(=O)(=O)N(C)C)cc3c2=O)C1 (configuration not stated),-,35,-,-,-
O=C1c2ccccc2C(O)N1Cc1cccs1 (configuration not stated),-,47,-,-,-
O=C(COC(=O)C1CCN(S(=O)(=O)c2cccs2)CC1)Nc1ccccc1Br,-,-,-,-,-
CCN1CCN(CCOc2ccccc2-c2ccccc2)CC1,-,87,-,-,-
Cc1ccc(NC(=O)C2CCN(S(=O)(=O)c3ccc4c(c3)NC(=O)C(C)S4)CC2)cc1Cl (configuration not stated),-,73,-,-,-
O=C(Cn1nc(-c2ccccc2)ccc1=O)NCCN1CCN(c2cccc(Cl)c2)CC1,-,63.6,-,-,-
Cc1ccccc1-c1nc(C#N)c(N2CCC(C)CC2)o1,-,31,-,-,-
COc1ccc(C#Cc2cccc(-c3nc(C(=O)N4CCN(C)CC4)cc4c3[C@H](CCO)N(S(=O)C(C)(C)C)C4)c2)cc1OC (some centres not stated),.,.,.,-,-
CCCC(=O)Nc1ccc2oc(-c3ccncc3)nc2c1,34,-,-,-,-
O=C(CCN1CCc2ccccc2C1)Nc1ccccc1,-,57,-,-,-
CC(=O)c1ccc(NC(=O)CN2CCN(CC(=O)Nc3ccc(C(C)=O)cc3)CC2)cc1,-,-,-,-,-
COc1ccc(C2c3cc(OC)c(OC)cc3CC(=O)N2c2ccc(C)c(F)c2)cc1 (configuration not stated),-,.,.,.,.
CCc1c(C)sc(NC(=S)N2CC(C)OC(C)C2)c1C(=O)OC (configuration not stated),-,-,-,-,68
Cc1cccc([N+](=O)[O-])c1NC(=O)COC(=O)c1nc2nccc(C)n2n1,-,52,-,-,-
CCN(CC)S(=O)(=O)c1cccc(NC(=O)C2CC(=O)N(c3ccc4c(c3)OCCO4)C2)c1 (configuration not stated),-,-,-,-,-
CCN(CC)S(=O)(=O)c1ccc(C(=O)OCn2c(SC)nnc(C)c2=O)cc1,-,35.4,-,-,-
CSc1cccc(NC(=O)/C=C/c2ccccc2)c1,-,39,-,-,-
CC(NC(=O)CN1C(=O)c2ccccc2C1=O)c1ccccc1 (configuration not stated),.,.,.,-,-
FC(F)(F)c1ccc(Cl)c(N/N=C/c2ccc(N3CCOCC3)s2)c1,.,.,.,?,72.3
COc1ccc(/C=C/C(=O)Nc2ccc(Cl)cc2Cl)cc1,-,.,-,.,.
Cn1c(=O)c2c(nc(N3CCCCC3)n2C)n(C)c1=O,30.1,-,-,-,-
SMILES,D2 PAM-1,D2 antagonist,D2 ag-1,D2 ag-2,D2 PAM-2
CCCSc1nnc(Sc2nnnn2-c2ccccc2)s1,-,44,-,-,-
Nc1nc(NCc2ccco2)nc(N2CCCC2)c1[N+](=O)[O-],-,-,-,-,-
Cc1ccc(NC(=O)C2CCCCC2)cc1C,-,36.2,-,-,-
Oc1ccccc1N1CCN(C(=S)Nc2ccc(SC(F)F)cc2)CC1,-,-,-,-,-
Cc1nc(=O)c(-c2ccccc2)c(C)n1-c1cccc(C(=O)O)c1,-,31,-,-,-
N#Cc1ccccc1COC(=O)CCN=C1NS(=O)(=O)c2ccccc21,.,.,.,-,-
O=C(N[C@H]1CC1c1ccccc1)c1ccc([N+](=O)[O-])cc1 (some centres not stated),-,32.9,-,-,-
COc1cccc(-c2nnc(SCC(=O)NC3CCS(=O)(=O)C3)n2C)c1 (configuration not stated),-,39,-,-,-
COc1ccc(C(=O)Nc2ccc(-c3nc4cc(C)ccc4o3)c(O)c2)cc1,.,.,-,.,.
N#Cc1cc2ccc(N3CCOCC3)cc2cc1C#N,-,-,-,-,68.5
CCc1ccccc1OCCCCN1CCCC1,-,46.5,-,-,-
Cc1ccc(-n2c(SCC(=O)Nc3ccc(Cl)cc3)nc(O)cc2=O)cc1,-,-,-,-,-
O=C(CSc1nc2ccccc2[nH]1)Nc1c(F)c(F)c(F)c(F)c1F,43,-,-,-,-
COc1ccc(NC(=O)C2CCN(C(=O)Nc3ccccc3)CC2)cc1S(=O)(=O)N(C)C,-,77,-,-,-
Cc1cccc(C)c1OCc1nc2c3cnn(-c4ccccc4F)c3ncn2n1,-,.,.,.,.
CCCCCOc1ccc(NC(=O)Cc2csc(C)n2)cc1,-,.,-,.,.
O=C(Nc1ccnn1C1CCN(Cc2ccccc2OCCO)CC1)c1cccc(F)c1,-,40,-,-,-
C=CCc1ccc(OCCOCCN(C)C)c(OC)c1,31,-,-,-,-
CN(C)CCCN1c2ccccc2Sc2ccccc21,.,.,.,-,-
O=S(=O)(c1ccc(F)cc1)N1CCC(n2c(C(F)(F)F)nc3cccnc32)CC1,-,.,-,.,.
Cc1ccc(CN(C(=O)c2ccc(F)cc2)c2ccccn2)o1,-,.,-,.,.
OCC1(CCc2ccccc2)CCCN(CCCc2ccccc2)C1 (configuration not stated),-,76,-,-,-
C=CCN(c1ccccc1)S(=O)(=O)c1cccc(C(=O)NC2CCN(Cc3ccccc3)CC2)c1,-,66,-,-,-
COc1ccc(-c2[nH]c(-c3ccc(Cl)cc3)nc2SCC(=O)NCC2CCCO2)cc1 (configuration not stated),-,.,-,.,.
O=C1CCCc2c1[nH]c1ccc(CN3CCCCC3)cc21,-,51,-,-,-
SMILES,D2 PAM-1,D2 antagonist,D2 ag-1,D2 ag-2,D2 PAM-2
Cc1ccc(-c2cnc(-c3ccncc3)o2)cc1,-,32.3,-,-,-
CCNC(=S)Nc1cc2oc3ccccc3c2cc1OC,-,-,-,-,-
CN(c1ccccc1)S(=O)(=O)c1cccc(NS(=O)(=O)c2ccc(/C=C/C(=O)O)cc2)c1,-,-,-,-,-
CCCn1c2ccccc2c2nc3ccccc3nc21,46.9,-,-,-,-
CC(=O)Nc1cccc(NC(=O)CSc2ccc(-c3ccco3)nn2)c1,-,-,-,-,-
Cc1nn(Cc2ccccc2)c(C)c1NC(=O)c1noc2c1CCc1ccccc1-2,31,-,-,-,-
CN1CCN(c2nc(NCc3ccco3)nc(N)c2[N+](=O)[O-])CC1,-,77.2,-,-,-
O=C(NC1CC(=O)N(c2ccc(Cl)cc2)C1)c1cccs1 (configuration not stated),-,.,-,.,.
